In the library only some 4% were active in any assay of this set; here they are far more common.
Mdm2-MdmX inh: inhibitors of human Mdm2/MdmX interaction; AID 485346; 330,000 tested, 3% active; inhibition, % at 8 µM; O15151+Q00987; SaOS-2 split-luciferase Mdm2/MdmX complementation, luminescence;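 active = inhibition of at least 50% at 8 µM in the primary screen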
Target sequence (O15151 whole entry, looked up): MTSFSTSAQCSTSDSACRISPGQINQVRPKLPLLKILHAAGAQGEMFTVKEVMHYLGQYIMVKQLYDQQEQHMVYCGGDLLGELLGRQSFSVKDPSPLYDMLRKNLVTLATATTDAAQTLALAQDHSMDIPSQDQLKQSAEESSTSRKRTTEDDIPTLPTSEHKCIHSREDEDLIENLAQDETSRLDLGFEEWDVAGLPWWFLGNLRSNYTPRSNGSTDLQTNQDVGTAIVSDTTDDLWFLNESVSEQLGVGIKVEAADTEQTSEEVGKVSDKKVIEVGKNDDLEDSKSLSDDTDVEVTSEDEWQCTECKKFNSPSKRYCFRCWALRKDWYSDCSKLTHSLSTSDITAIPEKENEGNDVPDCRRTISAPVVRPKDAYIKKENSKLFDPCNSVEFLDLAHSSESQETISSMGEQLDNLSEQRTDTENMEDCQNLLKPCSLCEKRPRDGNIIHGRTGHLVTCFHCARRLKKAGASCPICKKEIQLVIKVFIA
Target sequence (Q00987 whole entry, looked up): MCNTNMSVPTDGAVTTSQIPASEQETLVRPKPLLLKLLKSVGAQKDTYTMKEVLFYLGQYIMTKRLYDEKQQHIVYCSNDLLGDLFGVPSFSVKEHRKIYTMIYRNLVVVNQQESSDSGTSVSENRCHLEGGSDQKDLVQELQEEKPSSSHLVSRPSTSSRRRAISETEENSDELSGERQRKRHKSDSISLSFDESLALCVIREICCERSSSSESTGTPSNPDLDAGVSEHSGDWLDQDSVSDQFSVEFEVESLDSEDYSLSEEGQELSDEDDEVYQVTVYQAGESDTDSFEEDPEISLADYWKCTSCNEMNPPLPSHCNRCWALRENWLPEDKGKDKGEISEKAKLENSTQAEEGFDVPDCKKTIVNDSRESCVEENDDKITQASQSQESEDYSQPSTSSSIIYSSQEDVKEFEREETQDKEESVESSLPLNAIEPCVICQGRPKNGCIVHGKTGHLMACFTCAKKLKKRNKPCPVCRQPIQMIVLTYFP
697 NFkB inh: lowers PMA/ionomycin-induced NF-kB signal in 697 B cells; inhibition, % at 4 µM; 697 B-cell NF-kB luciferase reporter, 16 h; 330,000 tested, 0.33% active; AID 435022; in the data active = inhibition above about 35%
Beta cell apopt: blocks beta cell apoptosis; INS-1E cytokine-induced death, ATP luminescence, 48 h; percent of positive-control rescue, neutral wells zero; protection from apoptosis, % (concentration not given with the values); 300,000 tested, 0.8% active;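 active = Every replicate reaches about 75%, or at least half do and their mean reaches it too, limit read from the data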;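 also: 0% = cytokine-treated negative control wells and 100% = positive control rescue; higher means more ATP so stronger rescue from cytokine killing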
Jurkat NFkB inh: inhibitors of the PMA/ionomycin-induced NF-kB reporter in Jurkat cells; PMA/ionomycin-induced NF-kB luciferase reporter, luminescence; inhibition, % at 4 µM; 330,000 tested, 0.53% active; AID 435003; in the data active = inhibition above about 50%
Gli-Sufu antag: antagonists of Gli-Sufu signaling. inhibition, % at 5 µM. Sufu-KO-LIGHT fibroblasts, Gli luciferase reporter luminescence. 340,000 tested, 0.74% active;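 active = inhibition above about 55%, limit read from the data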;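 also: 0% = DMSO-treated cells and 100% = wells with medium but no cells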
Mdm2 MdmX conf: human Mdm2/MdmX binding inhibition, confirmed. 10,000 tested, 55% active. shares compounds with Mdm2-MdmX inh. inhibition, % at 8 µM. luminescent assay; in the data active = inhibition above about 40%
FLuc counter: full-length luciferase inhibition in Mdm2/MdmX counter-screen | shares compounds with Mdm2-MdmX inh | SaOS-2 full-length luciferase counterscreen, luminescence | inhibition, % at 8 µM | 6,200 tested, 77% active | AID 504607;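 active = mean inhibition at 8 µM reaching about 37%, which flags the compound as non-specific, limit read from the data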;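 also: p53-null SaOS-2 cells with luciferase driven by a doxycycline-inducible promoter; compound on cells about two nights before reading with doxycycline added after day one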
Active calls of the source: *; / = no result shown.

SMILES	Mdm2-MdmX inh	697 NFkB inh	Beta cell apopt	Jurkat NFkB inh	Gli-Sufu antag	Mdm2 MdmX conf	FLuc counter
COC(=O)c1cccc(C23CC4(C2)[C@H](CN(Cc2ccc(C(F)(F)F)cc2)[C@@H]4c2ccccc2)C3c2ccc(C(F)(F)F)cc2)c1 (some centres undefined)	73*	-33	33	25	-14	59*	24
CCOc1ccc(S(=O)(=O)Nc2cccc(C(=O)NCC(c3ccco3)N3CCCC3)c2)cc1 (centres undefined)	-3	-7	-2	0	2	/	/
CN(C)C(=O)c1ccc(NC(=O)CN2C(=O)NC3(CCCc4ccccc43)C2=O)cc1 (centres undefined)	12	16	/	-15	2	/	/
CCOC(=O)N1CCN(C(=O)c2ccc(Cn3c(=S)[nH]c4ccc(Br)cc4c3=O)cc2)CC1	55*	30	54	37	/	27	/
CCN(CC)CC(=O)Nc1ccc(-c2nc3cc(NC(=O)CN(CC)CC)ccc3o2)cc1	55*	-21	6	-55	-20	41*	74*
CN(C(=O)c1ccc(NC(=O)Cc2cccc([N+](=O)[O-])c2)cc1)C1CCCC1	15	-7	-14	-10	4	/	/
CC(Oc1ccccc1)C(=O)N=C1SC2CS(=O)(=O)CC2N1c1ccccc1 (centres undefined)	3	1	-3	9	-7	/	/
COc1ccc(/C(N)=N/OC(=O)c2ccco2)cc1	-147	-173	6	-149	-112	/	/
COc1ccccc1CCNC(=O)C1CCN(c2nnc(C)c3c(C)n(-c4ccc(C)cc4)nc23)CC1	89*	-6	33	48	7	39	79*
NC(=O)c1sc2nc3c(cc2c1N)CCC3	22	-20	-9	-25	-21	/	/
COc1cccc(C(=O)Nc2cccc(-c3nnc(-c4ccccc4)o3)c2)c1	42	5	3	-21	-16	/	/
CSc1cc(-c2ccccc2)n(Cc2c(Cl)cccc2Cl)c(=O)c1C#N	66*	-25	2	43	0	51*	69*
Cc1cccc2c(CC(=O)Nc3ccccc3)noc12	22	11	-2	-4	-23	/	/
Cc1ccc(C(c2nnnn2C(C)(C)C)N(Cc2ccco2)Cc2cccs2)cc1 (centres undefined)	35	5	7	17	18	/	/
O=C(C1CCCO1)N1CCN(S(=O)(=O)c2cc(C(F)(F)F)ccc2Cl)CC1 (centres undefined)	-6	0	/	-11	-7	/	/
Cc1nc2c3cc(F)ccc3n(Cc3ccccc3)c2s1	53*	-40	100*	36	-4	55*	69*
CCCCOc1ccc(-c2cc(C(=O)NNC(=S)NCC)c3ccccc3n2)cc1	80*	-201	80*	-144	-68	74*	127*
Cc1cc(C(=O)COC(=O)c2ccccc2O)c(C)n1Cc1cccs1	97*	1	8	27	81*	94*	21
CN(c1cccc(NC(=O)CN2C(=O)c3ccccc3S2(=O)=O)c1)S(C)(=O)=O	51*	14	-3	6	18	39	82*
CCc1ccc(NC(=O)CN2CCCN(S(=O)(=O)c3ccc(F)cc3)CC2)cc1	18	11	-1	-16	3	/	/
COc1ccc(F)cc1C(=O)C1CCCN(Cc2c[nH]c3ccccc23)C1 (centres undefined)	53*	-2	-3	11	-18	27	/
CCn1c(O)c(/C=C2\C=NN=C2c2ccc(C)cc2)sc1=S	82*	-48	10	-15	-22	63*	97*
Cc1cccc(NC(=O)/C(C#N)=C/c2cn(CC(=O)NCc3ccco3)c3ccccc23)c1C	90*	-1	-4	-4	-6	49*	65*
O=c1cc(CN2CCN(c3ccccc3)CC2)c2cc(O)c(-c3ccccc3)cc2o1	73*	-20	17	5	7	10	/
CC(=O)c1cccc(NC(=O)C(C)OC(=O)CCn2c(C)csc2=O)c1 (centres undefined)	-6	-1	-1	-3	-7	/	/
SMILES	Mdm2-MdmX inh	697 NFkB inh	Beta cell apopt	Jurkat NFkB inh	Gli-Sufu antag	Mdm2 MdmX conf	FLuc counter
COc1ccc(C(=O)CSc2ccc(-c3ccccc3)nn2)cc1	6	6	1	0	-17	/	/
COc1ccc(S(=O)(=O)N(C)C[C@H]2Oc3c(NC(=O)Cc4ccccc4)cccc3C(=O)N([C@H](C)CO)C[C@@H]2C)cc1	8	16	-6	-16	-21	/	/
O=C(NCc1ccccc1)c1onc(CSc2ccc(F)c(F)c2)c1C(=O)NCc1ccccc1	12	-14	/	1	-2	/	/
Cc1cccc2c1-c1sc(C(=O)NCCCN3CCC(C)CC3)cc1CO2	57*	10	4	7	26	15	/
COc1ccc(Cl)cc1C(=O)O/N=C(\N)c1ccc(Cl)cc1	71*	-47	9	-39	-29	45*	81*
COCCN1CCCC(CNCc2cn(C)nc2-c2ccc(Oc3ccccc3)cc2)C1 (centres undefined)	71*	-1	4	9	31	60*	50*
COc1cc(-c2noc(C)c2C(=O)NCCc2c[nH]c3ccccc23)cc(OC)c1OC	-1	14	4	3	11	/	/
Cc1ccc(C)c(S(=O)(=O)NC2CCSC2=O)c1 (centres undefined)	15	17	/	12	13	/	/
COCCCNC(=O)c1ccc(Cn2c(=O)c3ccccc3n(Cc3ccc(C)cc3)c2=O)cc1	56*	4	-4	-9	-4	24	/
Cc1nnc(SCc2cccc([N+](=O)[O-])c2)o1	14	15	-1	-1	-1	/	/
CC1([N+](=O)[O-])COC(C=Cc2ccccc2)OC1 (centres undefined)	/	/	/	/	-2	/	/
O=C1Nc2cc(C(=O)NCCN3CCCCCC3)ccc2S/C1=C\c1ccccc1	81*	-8	1	0	3	19	/
CCOC(=O)c1c(NC(=O)CSc2c[nH]c3ccccc23)sc2c1CCCC2	45	-24	5	38	-2	/	/
COc1ccc(C(=O)N2CCN(S(=O)(=O)c3ccc(Cl)cc3)CC2)cc1S(=O)(=O)N1CCOCC1	/	/	/	/	-3	/	/
CC(C)c1ccc(OCC(=O)NNC(=S)NC(=O)c2ccco2)c(Br)c1	50*	2	11	-4	-5	43*	71*
O=C(C1=C[C@@H](c2csc3ccccc23)C[C@@H](OCc2ccc(CO)cc2)O1)N1CCN(Cc2ccc3c(c2)OCO3)CC1	54*	-23	27	13	1	46*	53*
C=CCOc1c(Br)cc(/C=N/NC(=O)Cc2ccc(C(F)(F)F)cc2[N+](=O)[O-])cc1OC	57*	14	6	2	2	6	/
c1ccc(-n2nnnc2Sc2ncnc3sc4c(c23)CCCC4)cc1	98*	-74	1	10	39	75*	48*
CCOc1ccc(-c2[nH]ncc2-c2csc(C)n2)c(O)c1	18	16	-4	10	-24	/	/
CC(C)OCCCNC(=O)c1cc2c(=O)n(C)c3ccccc3c2n1C	-19	8	4	-1	24	/	/
COc1cccc(CC2(CO)CCCN(Cc3[nH]c4ccc(C)cc4c3C)C2)c1 (centres undefined)	63*	10	-2	-2	7	20	/
Cc1cccc(C)c1NC(=O)CN(C)C(=O)CC1OC(=O)c2ccccc21 (centres undefined)	9	12	/	2	-3	/	/

Source: PubChem (several laboratories)
